According to PubChem BioAssay (Tox21):
Calls of active or inactive are those of the source. Calls follow the shape of the dose curve; as a rule, active = well fitted activation curve with a large enough effect in the repeat runs; inconclusive = weak or mixed curves; inactive = flat fitted curve, though single readings scatter.
% is scaled to controls: 0 for no effect and ±100 for the full control effect.

Experiment: Caspase-3/7 induction in CHO-K1 cells by small molecules, qHTS assay (AID 1346980); also: nearly all actives have a fitted effect of over 15% in size
Details: CHO-K1 caspase-3/7 induction, Caspase-Glo luminescence, 17 h; series mostly up to 92.4 µM
Text: National Center for Advancing Translational Sciences [NCATS]
NIH Chemical Genomics Center [NCGC]
U.S. Environmental Protection Agency [EPA]
National Institutes of Environmental Health Sciences [NIEHS]
National Toxicology Program [NTP]
Apoptosis is a process of programmed cell death and plays a central role in the development of multicellular organisms. It is a highly regulated process and induces cell death by activating caspases, which are the members of cysteine aspartic acid-specific protease (caspase) family. Caspases involved in apoptosis are classified by their mechanism of action as initiator caspases (caspase-2, -8, -9 and -10) and executioner caspases (caspase-3, -6, and -7). Inhibition of apoptosis results in number of cancers, autoimmune diseases, inflammatory diseases and viral infection. To identify small molecule compounds that induce apoptosis, a homogeneous, luminescent Caspase-Glo 3/7 assay was used. Wild type CHO-K1 cells were used to screen Tox21 libraries for identifying caspase-3/7 activity inducers.
CHO-K1 cells were dispensed at 1,500 per well in 5uL of culture medium into white solid bottom 1536-well plates (Corning Life Sciences, Corning, NY) using a Multidrop Combi (Thermo Scientific, Waltham, MA) dispenser. The assay plates were incubated at 37 C and 5% CO2 for 5hr, and then 23nL of compounds dissolved in DMSO and positive control were transferred using a Pintool station (Wako, San Diego, CA). The assay plates were incubated at 37C and 5% CO2 for 17hr. For caspase-3/7 activity read, 4uL of Caspase-Glo 3/7 reagent (Promega Corporation, Madison, WI) was added to each well of the assay plates using Flying Reagent Dispenser (FRD, Aurora Discovery, San Diego, CA) and incubated the assay plates at room temperature for 30min. The luminescence signal was quantified using a ViewLux plate reader (Perkin Elmer, Shelton, CT).
With `N[C@@H](CCC(=O)Nc1ccc([N+](=O)[O-])cc1)C(=O)O` the outcome was “inactive”.
With `C=C(C)C1CCC(C)(O)CC1` (stereo not given) the outcome was “inactive”.
With `CC(=O)Nc1ccc(S(=O)(=O)Cl)cc1` the outcome was “inactive”.
For `Cc1nc2n(c(=O)c1CCN1CCC(c3noc4cc(F)ccc34)CC1)CCC[C@H]2O`, the caspase-3/7 activation was 0.349% [at 19 µM] (inactive).
In the case of `CCCCOC(=O)c1ccccc1`, the outcome is reported as “inactive”.
In the case of `CCCCCCCC/C=C\CCCCCCCC(=O)OCCCC`, the caspase-3/7 activation is reported as -0.343% [at 19 µM] (inactive).
With `CNS(=O)(=O)CCc1ccc2[nH]cc(C3CCN(C)CC3)c2c1` the outcome was “inactive”.
For `CCO[Si](CCCS)(OCC)OCC`, the outcome was “inactive”.
For `BrCCCCCBr`, the outcome was “inactive”.
With `OC[C@H](Cc1cccc(O)c1)[C@H](CO)Cc1cccc(O)c1` the outcome was “inactive”.
With `CCCOC(=O)C(C)O` (stereo not given) the outcome was “inactive”.
For `CCCCCCCCSCC`, the outcome was “inactive”.
In the case of `CC(=O)Nc1cccc(C)c1`, the outcome is reported as “inactive”.
With `CCN(CC)CC(=O)Nc1c(C)cccc1C` the outcome was “inactive”.
With `CC(=O)c1ccc2c(c1)Cc1ccccc1-2` the outcome was “inactive”.
For `COc1ccc(C2CNC(=O)C2)cc1OC1CCCC1` (stereo not given), the outcome was “inactive”.
In the case of `Nc1ccc2cc(S(=O)(=O)O)cc(O)c2c1`, the outcome is reported as “inactive”.
In the case of `O=C1c2ccccc2C(=O)c2cc(S(=O)(=O)O)ccc21`, the outcome is reported as “inactive”.
In the case of `CCC(C)(CCC(C)C)C(=O)O` (stereo not given), the outcome is reported as “inactive”.
For `OCCN(CCO)c1cccc(Cl)c1`, the outcome was “inactive”.
In the case of `NCCN1CCOCC1`, the outcome is reported as “inactive”.
With `C[C@@H](Oc1ccc(CNC(=O)c2cccnc2Oc2ccc3c(c2)OCO3)c(F)c1)C(=O)O` the outcome was “inactive”.
In the case of `C=C(C)C(=O)OCCOP(=O)(O)OCCOC(=O)C(=C)C`, the outcome is reported as “inactive”.
For `N[C@@H](CCC(=O)N[C@@H](CS)C(=O)NCC(=O)O)C(=O)O`, the caspase-3/7 activation was -0.229% [at 19 µM] (inactive).
With `O=C1c2cccc3c2[C@H](CCC3)CN1[C@@H]1CN2CCC1CC2` the outcome was “inactive”.
In the case of `CC(CN)CC(C)(C)CCN` (stereo not given), the outcome is reported as “inactive”.
With `O=C(NCCN1CCOCC1)c1ccc(Cl)cc1` the outcome was “inactive”.
For `C=C(C)C(=O)OCCNC(C)(C)C`, the outcome was “inactive”.
With `C[Si](C)(C)C` the outcome was “inactive”.
For `CC(C)(C)OC(=O)c1ccc(O)cc1`, the outcome was “inactive”.
With `NCCS` the outcome was “inactive”.
In the case of `CCOc1cc([N+](=O)[O-])c(OCC)cc1N1CCOCC1`, the outcome is reported as “inactive”.
For `O=C(OCC1(COC(=O)c2cccnc2)CCCC(COC(=O)c2cccnc2)(COC(=O)c2cccnc2)C1O)c1cccnc1`, the outcome was “inactive”.
For `N#Cc1ccc(C(=O)O)cc1`, the outcome was “inactive”.
In the case of `CCCCCOC(=O)CCC`, the outcome is reported as “inactive”.
In the case of `Cc1ccc2c(c1)OCC(=O)CO2`, the outcome is reported as “inactive”.
In the case of `NNc1nnc(NN)c2ccccc12`, the outcome is reported as “inactive”.
In the case of `CO[C@@H]1[C@@H](OC(N)=O)[C@@H](O)[C@H](Oc2ccc3c(O)c(NC(=O)c4ccc(O)c(CC=C(C)C)c4)c(=O)oc3c2C)OC1(C)C`, the outcome is reported as “inactive”.
In the case of `COc1cc2c(cc1OC)[C@@H]1CC(=O)[C@@H](CC(C)C)CN1CC2`, the outcome is reported as “inactive”.
In the case of `CC(=O)NCCCCCC(=O)O`, the outcome is reported as “inactive”.
